Our source for the residual activity values is ChEMBL document CHEMBL2218924, “A broad activity screen in support of a chemogenomic map for kinase signalling research and drug discovery” (Biochem J, 2013).

Assay [1] addresses T1, Ephrin type-A receptor 3 (Homo sapiens) (UniProt P29320).
T1 sequence (whole entry): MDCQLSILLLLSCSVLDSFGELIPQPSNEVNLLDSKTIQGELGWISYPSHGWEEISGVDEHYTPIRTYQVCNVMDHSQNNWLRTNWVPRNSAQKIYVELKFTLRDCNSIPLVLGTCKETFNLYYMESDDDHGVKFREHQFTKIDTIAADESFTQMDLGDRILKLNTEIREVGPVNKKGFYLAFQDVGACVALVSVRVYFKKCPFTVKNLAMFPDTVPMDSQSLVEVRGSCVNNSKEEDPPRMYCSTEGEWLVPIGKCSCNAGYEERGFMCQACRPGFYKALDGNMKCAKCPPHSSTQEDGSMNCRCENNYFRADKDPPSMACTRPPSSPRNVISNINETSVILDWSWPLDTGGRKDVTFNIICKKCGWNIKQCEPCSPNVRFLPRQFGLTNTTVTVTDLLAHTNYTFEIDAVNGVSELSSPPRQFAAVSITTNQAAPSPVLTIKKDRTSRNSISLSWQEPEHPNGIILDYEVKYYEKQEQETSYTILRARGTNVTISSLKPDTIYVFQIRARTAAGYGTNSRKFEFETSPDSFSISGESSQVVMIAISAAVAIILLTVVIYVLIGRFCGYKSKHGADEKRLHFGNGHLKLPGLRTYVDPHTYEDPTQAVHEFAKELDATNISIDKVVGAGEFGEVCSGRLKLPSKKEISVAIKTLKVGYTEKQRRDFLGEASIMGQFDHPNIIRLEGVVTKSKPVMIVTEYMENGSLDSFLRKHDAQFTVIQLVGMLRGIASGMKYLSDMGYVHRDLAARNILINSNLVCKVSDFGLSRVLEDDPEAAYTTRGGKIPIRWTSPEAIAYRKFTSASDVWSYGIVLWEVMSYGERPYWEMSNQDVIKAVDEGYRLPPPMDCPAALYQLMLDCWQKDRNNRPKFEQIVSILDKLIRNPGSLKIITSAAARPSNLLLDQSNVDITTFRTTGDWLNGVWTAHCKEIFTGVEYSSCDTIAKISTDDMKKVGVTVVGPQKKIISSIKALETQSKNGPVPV
Particulars: at 10 µM.

Assay [2] deals with Ephrin type-A receptor 4 (Homo sapiens) (UniProt P54764). Particulars: at 1 µM.
Sequence of Ephrin type-A receptor 4 (Homo sapiens) (P54764 whole entry): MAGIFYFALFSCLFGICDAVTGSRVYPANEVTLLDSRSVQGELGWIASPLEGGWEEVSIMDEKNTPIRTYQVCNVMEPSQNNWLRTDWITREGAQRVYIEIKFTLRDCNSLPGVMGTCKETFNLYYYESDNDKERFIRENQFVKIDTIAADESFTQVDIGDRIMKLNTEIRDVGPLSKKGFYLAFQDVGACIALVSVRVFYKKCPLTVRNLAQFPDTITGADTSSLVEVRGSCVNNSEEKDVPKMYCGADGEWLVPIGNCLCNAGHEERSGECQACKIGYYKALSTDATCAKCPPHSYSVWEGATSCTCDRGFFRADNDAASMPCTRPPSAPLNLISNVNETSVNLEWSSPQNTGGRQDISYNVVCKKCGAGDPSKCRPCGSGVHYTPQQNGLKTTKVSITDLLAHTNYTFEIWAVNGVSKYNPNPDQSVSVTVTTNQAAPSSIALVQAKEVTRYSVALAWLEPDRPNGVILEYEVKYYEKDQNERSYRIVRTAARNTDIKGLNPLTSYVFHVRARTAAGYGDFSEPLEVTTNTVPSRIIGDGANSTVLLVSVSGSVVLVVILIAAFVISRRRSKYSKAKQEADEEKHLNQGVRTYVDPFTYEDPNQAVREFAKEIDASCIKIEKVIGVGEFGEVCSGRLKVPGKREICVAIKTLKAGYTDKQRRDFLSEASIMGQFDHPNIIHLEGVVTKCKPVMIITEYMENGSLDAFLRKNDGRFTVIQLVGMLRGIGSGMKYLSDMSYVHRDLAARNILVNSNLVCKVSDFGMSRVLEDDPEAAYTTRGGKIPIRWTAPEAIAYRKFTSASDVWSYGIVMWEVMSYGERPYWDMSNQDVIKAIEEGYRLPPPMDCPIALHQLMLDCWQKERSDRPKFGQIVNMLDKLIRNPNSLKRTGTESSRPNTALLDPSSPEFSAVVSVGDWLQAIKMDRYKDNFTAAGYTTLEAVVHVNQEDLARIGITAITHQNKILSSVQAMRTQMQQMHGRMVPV
Assay [3] has the same target. The note with it: at 10 µM.
Assay [4] addresses Ephrin type-A receptor 5 (Homo sapiens) (UniProt P54756). The note with it: at 1 µM.
The target is the same in assay [5]. The note with it: at 10 µM.
The target of assay [6] is Ephrin type-A receptor 7 (Homo sapiens) (UniProt Q15375). Particulars: at 1 µM.
Sequence of Ephrin type-A receptor 7 (Homo sapiens) (Q15375 28-998 limits assumed): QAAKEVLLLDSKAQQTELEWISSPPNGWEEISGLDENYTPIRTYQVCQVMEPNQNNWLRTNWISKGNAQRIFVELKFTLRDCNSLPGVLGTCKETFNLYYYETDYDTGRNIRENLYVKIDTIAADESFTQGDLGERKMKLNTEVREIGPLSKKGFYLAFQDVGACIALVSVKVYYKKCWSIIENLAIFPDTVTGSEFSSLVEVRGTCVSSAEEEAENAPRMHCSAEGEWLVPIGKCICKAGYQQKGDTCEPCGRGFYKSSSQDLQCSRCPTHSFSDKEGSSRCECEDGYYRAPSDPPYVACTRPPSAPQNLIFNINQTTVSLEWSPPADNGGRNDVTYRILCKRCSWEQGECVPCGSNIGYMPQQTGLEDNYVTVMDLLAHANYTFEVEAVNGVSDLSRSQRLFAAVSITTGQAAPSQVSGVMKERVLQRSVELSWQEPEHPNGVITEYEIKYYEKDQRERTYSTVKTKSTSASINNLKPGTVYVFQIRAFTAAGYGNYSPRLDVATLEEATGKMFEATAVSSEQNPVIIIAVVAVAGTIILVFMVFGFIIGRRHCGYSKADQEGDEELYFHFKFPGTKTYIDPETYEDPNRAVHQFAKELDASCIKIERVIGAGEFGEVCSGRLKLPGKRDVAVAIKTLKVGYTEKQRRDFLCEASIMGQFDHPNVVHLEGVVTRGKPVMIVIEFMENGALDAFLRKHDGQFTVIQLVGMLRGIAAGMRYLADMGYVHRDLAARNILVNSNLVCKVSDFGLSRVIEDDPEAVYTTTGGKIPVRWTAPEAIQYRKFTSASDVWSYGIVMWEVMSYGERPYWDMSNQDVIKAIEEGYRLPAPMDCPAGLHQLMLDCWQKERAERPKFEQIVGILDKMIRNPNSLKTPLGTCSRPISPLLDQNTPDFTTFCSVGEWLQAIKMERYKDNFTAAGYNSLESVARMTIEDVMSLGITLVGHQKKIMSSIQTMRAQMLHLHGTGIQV
The target is the same in assay [7]. The note with it: at 10 µM.
The target in assay [8] is T2, Ephrin type-A receptor 8 (Homo sapiens) (UniProt P29322).
T2 sequence (whole entry): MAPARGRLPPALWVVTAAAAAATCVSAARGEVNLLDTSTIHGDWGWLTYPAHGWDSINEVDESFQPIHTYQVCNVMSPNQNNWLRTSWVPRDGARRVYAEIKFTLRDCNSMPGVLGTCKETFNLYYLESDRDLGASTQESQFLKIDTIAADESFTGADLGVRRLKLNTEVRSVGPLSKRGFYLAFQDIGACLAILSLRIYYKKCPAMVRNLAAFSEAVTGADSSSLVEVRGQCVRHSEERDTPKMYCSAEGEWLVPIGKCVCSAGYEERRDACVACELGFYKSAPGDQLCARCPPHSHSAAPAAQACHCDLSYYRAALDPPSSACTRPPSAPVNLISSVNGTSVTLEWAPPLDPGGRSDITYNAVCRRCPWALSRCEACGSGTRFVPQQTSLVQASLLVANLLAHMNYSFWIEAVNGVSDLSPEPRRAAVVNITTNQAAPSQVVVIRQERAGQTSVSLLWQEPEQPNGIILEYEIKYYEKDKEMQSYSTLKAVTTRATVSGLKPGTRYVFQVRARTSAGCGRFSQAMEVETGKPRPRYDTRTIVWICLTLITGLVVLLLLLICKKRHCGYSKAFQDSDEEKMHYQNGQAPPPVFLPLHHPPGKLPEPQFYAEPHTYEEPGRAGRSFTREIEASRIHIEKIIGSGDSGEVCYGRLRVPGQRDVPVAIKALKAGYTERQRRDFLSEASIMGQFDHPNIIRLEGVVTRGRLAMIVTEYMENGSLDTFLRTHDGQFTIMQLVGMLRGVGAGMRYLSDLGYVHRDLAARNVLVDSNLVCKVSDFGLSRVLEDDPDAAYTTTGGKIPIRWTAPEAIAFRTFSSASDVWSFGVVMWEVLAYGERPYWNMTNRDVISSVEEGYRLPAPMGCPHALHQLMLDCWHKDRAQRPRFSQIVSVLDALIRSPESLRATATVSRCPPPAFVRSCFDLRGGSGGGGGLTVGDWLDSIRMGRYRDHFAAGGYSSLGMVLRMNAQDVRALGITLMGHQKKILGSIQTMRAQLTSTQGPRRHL
The note with it: at 1 µM.

For assay [9], the target named is T2, Ephrin type-A receptor 8 (Homo sapiens). Particulars: at 10 µM.
The target in assay [10] is T3, Ephrin type-B receptor 1 (Homo sapiens) (UniProt P54762).
T3 sequence (whole entry): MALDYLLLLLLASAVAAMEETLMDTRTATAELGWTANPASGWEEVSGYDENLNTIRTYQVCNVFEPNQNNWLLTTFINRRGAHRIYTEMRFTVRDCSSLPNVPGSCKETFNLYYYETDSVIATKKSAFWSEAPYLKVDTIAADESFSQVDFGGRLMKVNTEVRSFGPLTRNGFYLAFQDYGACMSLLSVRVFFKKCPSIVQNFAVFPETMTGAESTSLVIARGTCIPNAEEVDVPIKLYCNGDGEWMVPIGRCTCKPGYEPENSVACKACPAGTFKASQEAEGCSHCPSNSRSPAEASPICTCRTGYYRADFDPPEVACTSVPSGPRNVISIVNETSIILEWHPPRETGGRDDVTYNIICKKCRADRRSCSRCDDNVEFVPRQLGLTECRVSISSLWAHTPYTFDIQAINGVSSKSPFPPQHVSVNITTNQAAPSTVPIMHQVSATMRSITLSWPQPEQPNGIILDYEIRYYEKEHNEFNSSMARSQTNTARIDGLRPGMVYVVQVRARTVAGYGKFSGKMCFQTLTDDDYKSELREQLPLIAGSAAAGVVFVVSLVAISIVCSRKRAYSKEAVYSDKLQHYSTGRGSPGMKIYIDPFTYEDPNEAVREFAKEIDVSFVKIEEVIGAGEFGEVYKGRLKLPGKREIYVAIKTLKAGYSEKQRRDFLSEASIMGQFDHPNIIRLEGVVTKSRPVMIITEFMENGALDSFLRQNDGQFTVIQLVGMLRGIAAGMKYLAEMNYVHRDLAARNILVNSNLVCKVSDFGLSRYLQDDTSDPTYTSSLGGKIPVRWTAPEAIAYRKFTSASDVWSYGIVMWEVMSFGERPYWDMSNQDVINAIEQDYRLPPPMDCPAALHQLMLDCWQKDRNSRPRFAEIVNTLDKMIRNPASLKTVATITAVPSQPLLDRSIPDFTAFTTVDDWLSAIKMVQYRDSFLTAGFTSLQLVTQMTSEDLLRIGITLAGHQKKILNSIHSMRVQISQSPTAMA
The note with it: at 1 µM.

Sequence of Ephrin type-A receptor 5 (Homo sapiens) (P54756 whole entry): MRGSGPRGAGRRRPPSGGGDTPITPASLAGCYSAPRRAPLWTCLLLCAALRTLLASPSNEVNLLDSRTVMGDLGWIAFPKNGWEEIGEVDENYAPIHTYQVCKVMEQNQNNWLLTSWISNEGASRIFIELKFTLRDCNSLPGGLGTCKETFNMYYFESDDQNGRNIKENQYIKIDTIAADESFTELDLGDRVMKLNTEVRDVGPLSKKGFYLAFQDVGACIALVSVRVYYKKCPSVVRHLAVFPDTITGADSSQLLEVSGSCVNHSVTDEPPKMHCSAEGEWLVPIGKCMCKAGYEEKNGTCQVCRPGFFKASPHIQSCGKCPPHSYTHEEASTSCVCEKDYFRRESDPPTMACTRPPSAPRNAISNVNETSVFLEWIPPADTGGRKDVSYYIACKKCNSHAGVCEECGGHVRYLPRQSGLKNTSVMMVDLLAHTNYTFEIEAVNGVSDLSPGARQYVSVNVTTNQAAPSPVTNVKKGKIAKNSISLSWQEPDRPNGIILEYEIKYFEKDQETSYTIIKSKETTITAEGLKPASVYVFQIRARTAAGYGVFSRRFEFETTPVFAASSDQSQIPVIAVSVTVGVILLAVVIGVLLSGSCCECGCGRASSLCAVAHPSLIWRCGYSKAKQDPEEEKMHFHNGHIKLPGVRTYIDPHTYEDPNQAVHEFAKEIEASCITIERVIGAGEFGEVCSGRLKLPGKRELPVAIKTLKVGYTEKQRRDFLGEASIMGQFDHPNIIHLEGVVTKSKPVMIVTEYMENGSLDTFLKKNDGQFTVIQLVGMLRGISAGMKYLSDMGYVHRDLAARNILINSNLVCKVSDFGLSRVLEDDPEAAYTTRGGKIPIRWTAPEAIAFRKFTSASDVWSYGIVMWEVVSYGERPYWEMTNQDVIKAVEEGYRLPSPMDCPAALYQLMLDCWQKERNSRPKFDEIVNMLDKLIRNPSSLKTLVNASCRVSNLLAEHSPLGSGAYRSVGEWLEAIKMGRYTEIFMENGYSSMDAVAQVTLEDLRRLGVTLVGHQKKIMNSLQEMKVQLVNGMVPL

As to `CNc1cc2c(Nc3cccc(Br)c3)ncnc2cn1`, the residual activity came out at 78% in assay [1]; 105% in assay [2]; 95% in [3]; 103% in assay [4]; 92% in assay [5]; 90% in assay [6]. The residual activity in assay [7] amounted to 54%; in [8], 98%; in assay [9], 69%; in assay [10], 93%.
